Consider 8 molecules from PubChem BioAssay (NCI).

Values joined by “and” are separate entries in the source; they are usually repeats but may differ in a detail not shown here. Equal entries are not always repeated. About 83,000 compounds went through this panel and 20% of them were active in at least one assay; those are over-represented in the sample as a whole.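 Interpretation: 100, growth as untreated; towards 0, rising growth inhibition; 0, no net growth; 0 to -100, cell death. Compounds scoring below 10 were considered active.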 Unmarked numbers belong to inactive results. Active and inactive are the calls of the source.

Among the test systems are SR leukemia; RPMI-8226 leukemia; OVCAR-8 ovarian; OVCAR-5 ovarian; OVCAR-4 ovarian; SK-OV-3 ovarian; IGROV1 ovarian; OVCAR-3 ovarian; HS 578T breast; NCI/ADR-RES ovarian; T-47D breast; BT-549 breast; MDA-MB-435 melanoma; SW-620 colon; MCF7 breast; HCT-116 colon; HCC-2998 colon; KM12 colon.
What all share (test): NCI-60 one-dose screen, 48 h (100 = growth as untreated, 0 = no growth, -100 = all killed)
Holding throughout (conditions): 10 µM unless noted

For `O=C(CCl)n1nnnc1Cc1ccccc1`, the growth in the assay on SR leukemia is 93.5%; with RPMI-8226 leukemia, 96.3%; with OVCAR-8 ovarian, 91.1%; in the assay with OVCAR-5 ovarian it was 95.9%; in the assay with OVCAR-4 ovarian, 105%; with SK-OV-3 ovarian, 93.6%. For the same molecule, the growth is 107% in the assay on IGROV1 ovarian; 112% in the assay with OVCAR-3 ovarian; 121% with HS 578T breast; 101% in the assay on NCI/ADR-RES ovarian; 98.8% in the assay on T-47D breast; 93.7% in the assay on BT-549 breast. For the same molecule, the growth in the assay with MDA-MB-435 melanoma was 103%; in the assay on SW-620 colon it was 101%; in the assay on MCF7 breast, 101%; in the assay with HCT-116 colon, 102%; in the assay with HCC-2998 colon it was 94.6%; with KM12 colon, 116%.

As to `Nc1ccc(S(=O)(=O)c2ccc(N)cc2)cc1`, the growth in the assay with SR leukemia was 99.7% and 121%; in the assay on RPMI-8226 leukemia, 96.7% and 85.4%; in the assay with OVCAR-8 ovarian, 97.2% and 93.1%; in the assay with OVCAR-5 ovarian, 104% and 96.4%; with OVCAR-4 ovarian, 111% and 117%; in the assay on SK-OV-3 ovarian it was 118% and 102%. Besides, the growth in the assay on IGROV1 ovarian is 108% and 61%; with OVCAR-3 ovarian, 121% and 112%; with HS 578T breast, 106% and 96.8%; with NCI/ADR-RES ovarian it was 101% and 97.2%; with T-47D breast, 104% and 100%; with BT-549 breast it was 104% and 110%. Also, the growth with MDA-MB-435 melanoma was 94.6%; in the assay with SW-620 colon it was 108% and 92.5%; in the assay with MCF7 breast, 99.5% and 104%; in the assay on HCT-116 colon, 107% and 94.9%; with HCC-2998 colon it was 98% and 108%; with KM12 colon it was 106% and 109%.

As for `CCCCC(NC(=O)CN1C(=O)/C(=C/C(C)=C/c2ccccc2)SC1=S)C(=O)O` (centres undefined), the growth in the assay on SR leukemia is 115%; in the assay on RPMI-8226 leukemia, 115%; with OVCAR-8 ovarian it was 102%; in the assay on OVCAR-5 ovarian it was 101%; in the assay on OVCAR-4 ovarian, 101%; with SK-OV-3 ovarian, 105%. The growth is 102% in the assay on IGROV1 ovarian; 112% in the assay on OVCAR-3 ovarian; 102% with HS 578T breast; 98% in the assay with NCI/ADR-RES ovarian; 105% in the assay with T-47D breast; 112% with BT-549 breast. Also, the growth in the assay on MDA-MB-435 melanoma is 104%; with SW-620 colon it was 94.6%; in the assay with MCF7 breast, 93.3%; in the assay with HCT-116 colon it was 98.5%; with HCC-2998 colon, 110%; in the assay on KM12 colon it was 102%.

Regarding `N=c1c2c(-c3ccccc3)c(-c3ccccc3)oc2ncn1NC(=O)c1cccnc1`, the growth is 77.7% in the assay with SR leukemia; 97.5% with RPMI-8226 leukemia; 97.7% in the assay with OVCAR-8 ovarian; 109% with OVCAR-5 ovarian; 101% in the assay on OVCAR-4 ovarian; 99.2% in the assay on SK-OV-3 ovarian. Also, the growth with IGROV1 ovarian was 95.7%; in the assay on OVCAR-3 ovarian, 111%; in the assay with HS 578T breast, 103%; in the assay on NCI/ADR-RES ovarian, 107%; with T-47D breast it was 96.2%; with BT-549 breast, 103%. Also, the growth with MDA-MB-435 melanoma was 104%; in the assay with SW-620 colon, 106%; with MCF7 breast, 98.5%; in the assay with HCT-116 colon, 96.1%; with HCC-2998 colon, 118%; in the assay on KM12 colon, 95.6%.

Turning to `COc1ccc(-c2c[nH]c(C(=O)O)c2-c2cc(OC)c(OC)c(OC)c2)cc1`, the growth in the assay with SR leukemia was 18.7%; in the assay on RPMI-8226 leukemia, 36%; with OVCAR-8 ovarian, 51.4%; in the assay with OVCAR-5 ovarian, 80.6%; in the assay with OVCAR-4 ovarian it was 49.9%; in the assay with SK-OV-3 ovarian, 53.2%. Besides, the growth in the assay with IGROV1 ovarian was 54.8%; in the assay with OVCAR-3 ovarian it was -2.04% (active); in the assay on HS 578T breast it was 9.64% (active); in the assay on NCI/ADR-RES ovarian, 24.2%; in the assay on T-47D breast it was 15.3%; in the assay with BT-549 breast, 65.8%. Besides, the growth is -21.3% (active) in the assay on MDA-MB-435 melanoma; 23.6% with SW-620 colon; 24.2% with MCF7 breast; 29.6% with HCT-116 colon; 84.6% in the assay with HCC-2998 colon; 25% in the assay with KM12 colon.

As to `Cc1ccc(S(=O)(=O)OC[C@@]2(C)CC[C@]3(C)CC[C@]4(C)C(=C3C2)C=C[C@@H]2[C@@]3(C)CCCNC(C)(C)[C@@H]3CC[C@]24C)cc1`, the growth was -30.9% (active) with SR leukemia; -66% (active) with RPMI-8226 leukemia; -65.6% (active) in the assay on OVCAR-8 ovarian; 34.8% in the assay on OVCAR-5 ovarian; -40.5% (active) in the assay on OVCAR-4 ovarian; 104% in the assay with SK-OV-3 ovarian. Further, the growth is -2.07% (active) in the assay on IGROV1 ovarian; 23.5% in the assay on OVCAR-3 ovarian; 83.4% with HS 578T breast; -19.7% (active) in the assay with NCI/ADR-RES ovarian; -57.7% (active) in the assay with T-47D breast; 83.6% with BT-549 breast. Moreover, the growth was -38.2% (active) in the assay with MDA-MB-435 melanoma; -85.8% (active) in the assay with SW-620 colon; -4.17% (active) with MCF7 breast; -91.4% (active) in the assay with HCT-116 colon; -29% (active) in the assay with HCC-2998 colon; -75.8% (active) in the assay on KM12 colon.

`C=C1C(=O)O[C@@H]2[C@H]3[C@H](COC(C)=O)[C@@H](OC(C)=O)C[C@H]3C(=C)[C@@H](O)C[C@@H]12`: the growth in the assay on SR leukemia is 72.6%; in the assay on RPMI-8226 leukemia it was 76%; with OVCAR-8 ovarian, 92.1%; with OVCAR-5 ovarian it was 97.2%; in the assay on OVCAR-4 ovarian, 110%; in the assay with SK-OV-3 ovarian, 108%. The growth in the assay on IGROV1 ovarian is 101%; with OVCAR-3 ovarian, 80.9%; with HS 578T breast it was 92.4%; with NCI/ADR-RES ovarian, 98.6%; in the assay with T-47D breast, 90.5%; in the assay with BT-549 breast, 94.2%. Moreover, the growth in the assay on MDA-MB-435 melanoma is 101%; with SW-620 colon, 84.4%; in the assay on MCF7 breast it was 76.8%; in the assay with HCT-116 colon it was 75.7%; in the assay on HCC-2998 colon it was 109%; in the assay with KM12 colon it was 99.8%.

With `N#CC1=C(N)Oc2c(sc3c(Br)cccc23)C1c1ccccn1` (centres undefined), the growth was 12.7% in the assay with SR leukemia; 30% in the assay on RPMI-8226 leukemia; 53.8% in the assay on OVCAR-8 ovarian; 72% with OVCAR-5 ovarian; 88.6% in the assay with OVCAR-4 ovarian; 27.2% in the assay on SK-OV-3 ovarian. Besides, the growth in the assay on IGROV1 ovarian was 43.1%; in the assay with OVCAR-3 ovarian, 14.3%; with HS 578T breast it was 45.5%; in the assay on NCI/ADR-RES ovarian, 14.6%; with T-47D breast, 34.3%; with BT-549 breast it was 31.4%. The growth with MDA-MB-435 melanoma is 77.4%; in the assay on SW-620 colon it was 34.8%; with MCF7 breast, 18.8%; in the assay on HCT-116 colon it was 27.9%; with HCC-2998 colon it was 72.9%; in the assay with KM12 colon, 34.9%.
